The full ranking holds about 9,900 sequences; the median of “r (bound/input frequency ratio)” is about 0.7, and the highest 2% start at about 6.5. What follows is part of a selection rich in the highest values, with near analogues and random picks from the rest.
B1: ENSMUSG00000032194.22|Kank2 (ssRNA)
RNA: GGGAGUUCUACAGUCCGACGAUCGCUUCGAUAUCCGCAUGCUAUCCCUCUGUCCCAUUCUGCCUCGGCAUUCCUCAGCCCCUGAACUUCCCUGAGGGAGCCCUGACAUCUACCAGGCUCAAGCUCCUGGAAGCCUUUCCCAGCACCCUGGGUUCAAAGCCAGAAAGCCAAGCUACAUUCUCCUCCCAGUUGGCACCAGUUGACAACGCCUUGGGUGUGGGUUUCUUGUAAAGAACAUAGAGAACAAUCAGCCGGCAAUUAUGGGAGGAGGAAGGGGGGGCAAGAAGAGAAAAUACUGUAUUCUCUCUUGCGGUCGCACUAGUGUGGAAUUCUCGGGUGUCAAGG
B2: ENSMUSG00000035202.148|Lars2 (ssRNA)
RNA: GGGAGUUCUACAGUCCGACGAUCGCUUCGAUAUCCGCAUGCUAUCUCCAACACGAAAAAAGCAAGGCAACUCUACCAAAGAAACUAAUUACAUACUUGUAUUCCCAAUAUGUGAGAAGCUGAGGAAGGAGGAUCAUGAGUUUAAAGCCAUCCUUGGUUACAUGAGACUCUUGUCUCAAAGAACUACCAGGGAUCCUAAUGGACAACAAAGGUUGAAAACCAUUGAAUUAAUAAAUGUUGUGAACCAUAAUUUCUACCCAGUCCUUCUUCCUUCAUUUUCAUCUCAUCUGGGAUAAGUUUAGCCCUCUUGCGGUCGCACUAGUGUGGAAUUCUCGGGUGUCAAGG
B3: ENSMUSG00000043670.75|Diras1 (ssRNA)
RNA: GGGAGUUCUACAGUCCGACGAUCGCUUCGAUAUCCGCAUGCUAUUUGAUCCCUGUGGAUCUGAAAACAGGGACCUGGCUAAGGAACUGCUCAUCCCAGUCAGGCCCAGAGAGGUUACCUUGCCUCUCCAUCUCUGUCCCUGUGUGCCCAGCCAUGCCCACUGUCCCUGUCCCUCACAUUCUAUCACUGUGACCUCUGGGGAGUGCCCAUUGACCUCAUCUUCCUUCACUAAUAUCUUAUUUCUUUCACCUGAUCCUGUCCUUUCCCCGUGACCUCUGACCUGUGGCCUUCCCUGGGUCCAGAACUCUUGCGGUCGCACUAGUGUGGAAUUCUCGGGUGUCAAGG
B4: ENSMUSG00000058297.201|Spock2 (ssRNA)
RNA: GGGAGUUCUACAGUCCGACGAUCGCUUCGAUAUCCGCAUGCUAAGGAAAUGGUUCCCUCUUGCCCCGACCAAUAGAAGGGCGUGUCCCCGAGACCCUUGUGAGGAACCACGGGGAGCUGUGACUUCCUGUGCCCAGAAGGUCCUGGAGGAGAGGCCCCAAAGCCUUAGUCCUCUCAGCCAUGACUUUCCUCUGUCUCAAGGGUCCCCAAGAUGGCCCUAGAAGAACCAUGCCCCAGACUCUAUUUAAAGCCCUAUAGCAUAUAUGAAUAGAGAACGGUGUAUCUAUCAGAGGGGACCACACUGCUCUUGCGGUCGCACUAGUGUGGAAUUCUCGGGUGUCAAGG
B5: ENSMUSG00000061578.1546|Ksr2|104:108 (ssRNA)
RNA: GGGAGUUCUACAGUCCGACGAUCGCUUCGAUAUCCGCAUGCUAAGAUCAUUUAUAAAGUUUUCUACACUUCUCAAAAAAAAAAAUAUUUCUAACCUUGGCUGUUGGACAGUCUGUGAGCCUGUGAGCCGGCAAGCCUGUUGUUUCUACACAUUAGUGCAAUGUUAGUGAGAAUCCAGUGUCUGAGUUAUUAAUGCCAAUAAAGAAUUUGAGAAUUACUGCAUCCGCUGCUGUCACUCCAGGUCAGAACUCUGCUGUUGUCUGUUGGAUGGAAGGAAGCUCCAGAGUGAGGAACAAUGGUUGCUCUCUUGCGGUCGCACUAGUGUGGAAUUCUCGGGUGUCAAGG
B6: ENSMUSG00000029636.29|Wasf3|57:61;103:107 (ssRNA)
RNA: GGGAGUUCUACAGUCCGACGAUCGCUUCGAUAUCCGCAUGCUAUCUCUGCACCCUCACAGUGGUAUUUCCCUGUAGCUUUAGUCCCUUUUGUAUUAACACACACAUUUGCUUCUGCACAUCCUUCUGGAUUUGUUGAGUAUUUACACACAAAUACUUAAGUGCCACAGAACACAGCACACCGUGCUGCACACCAGGAAACUCGCAGUAUUAGUGCAUCACCCUGGAACAGCAUCUUGCUUCCCUCUCAGCCGUGAGAGUCCCCUCUCCUGUCCAUCCUGAUUUGGUGGGCUUGCCACGUAUCUCUCUUGCGGUCGCACUAGUGUGGAAUUCUCGGGUGUCAAGG
B7: ENSMUSG00000029636.244|Wasf3 (ssRNA)
RNA: GGGAGUUCUACAGUCCGACGAUCGCUUCGAUAUCCGCAUGCUAUGACAGGGAAUGCCUGUGGGAUAAUUAAAAAUGGUUUUUGCUCAUGAGUUUGGGAUGUCACCCAGCCGCCCACAUCGCCUGCUAUGUGUGUGGACGCCUGUCCGCUUGGCCAGCUAUCCUGUAACACCUGCCAGUAGUAGGUUUUCCUCAUGUCACUAUGACAGUGAAAGCCCAUGUGCAAGCCCCUCCCUACGCCCUGCUUUGGCGUGUGUCUGAGUGCUCUGUGCUGCGCCAUGGCCAUCCUGGAGCCUGCGCACACGCUCUUGCGGUCGCACUAGUGUGGAAUUCUCGGGUGUCAAGG
B8: ENSMUSG00000061578.1047|Ksr2 (ssRNA)
RNA: GGGAGUUCUACAGUCCGACGAUCGCUUCGAUAUCCGCAUGCUACCUCUCCCUGGAGCUGGCAGCCAUGGUUGAUGGCUAUGGGAUACAAUGUGGAUCUUUAGAUGUGAAAGUCUGAUGACUCAAAUCAAAGUUUGGUUUUUCUUUUCUACUACUCUGAAGGAAAAUCUCAGCUUGGCUAUUUCUUCAUGUUUUAAAAAUGUCUUGACUUCUCUCAGCAACCAACUUCAGGUGCCAGGAUAUGAGAUGCUAAGGUUCAGGGGUGGUGGAGGUGAUUCUAUCCAGUGGCCAGCAAUACCCAAAAGCUCUUGCGGUCGCACUAGUGUGGAAUUCUCGGGUGUCAAGG
B9: ENSMUSG00000042529.391|Kcnj12 (ssRNA)
RNA: GGGAGUUCUACAGUCCGACGAUCGCUUCGAUAUCCGCAUGCUAAGACAUGAUCAGUCCGACUUGAGUCCCUGCCCUGCCCUGGUUAUGCAGGCUGUACGACGCAGUGUGCAUCAGUCUGAGGAGUCUGGUGGUAAGUAAGCCUCUGCAGCAGACCCUGUCGGAGGCCAUGGGGGCGUGUGUGUGUGUGUGUGUGUGUGUGUGUGUGUGUGUGUGUGUGUGUGUGUGUGAACAUGUGUGAGGGUGUGGAGGUCCCAGGGUGUGUGUAUGUGAAUGUCAGUGGCUUGGGUGCUGUGUGGAGAGAGCUCUUGCGGUCGCACUAGUGUGGAAUUCUCGGGUGUCAAGG

Target: TDP-43 (Homo sapiens, UniProt Q13148 1-414)
Sequence (Q13148 whole entry): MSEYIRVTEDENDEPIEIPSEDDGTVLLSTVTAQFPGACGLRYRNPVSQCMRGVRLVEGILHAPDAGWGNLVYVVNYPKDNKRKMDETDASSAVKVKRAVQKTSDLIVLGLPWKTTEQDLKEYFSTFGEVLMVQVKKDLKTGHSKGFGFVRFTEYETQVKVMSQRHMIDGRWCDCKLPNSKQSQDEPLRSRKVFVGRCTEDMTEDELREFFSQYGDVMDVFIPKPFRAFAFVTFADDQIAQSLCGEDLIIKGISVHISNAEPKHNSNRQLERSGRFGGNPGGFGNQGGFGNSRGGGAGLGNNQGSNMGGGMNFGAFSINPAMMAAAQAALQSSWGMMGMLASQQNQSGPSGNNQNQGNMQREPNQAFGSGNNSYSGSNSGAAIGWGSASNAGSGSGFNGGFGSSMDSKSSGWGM
Assay: RNA Bind-n-Seq with designed 260-mer pool; 25 mM Tris-HCl, 150 mM KCl, 3 mM MgCl2, BSA (printed 500 mg/mL), 20 units/mL SUPERase IN; pH not stated; 500 nM RNA pool, 1 h, 4 C; TDP-43 5, 50, 500 nM; high values mean tight binding
Conditions: protein: recombinant; tags: SBP (GST cleaved off with PreScission; pGEX-GST-SBP)
Procedure, shortened: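 Binding (R) is the ratio of each oligo's mapped-read-normalized abundance in the bound fraction to its abundance in the input. To obtain it, SBP-tagged recombinant TDP-43 (5, 50 or 500 nM) on streptavidin beads was incubated with 500 nM of an in vitro-transcribed 260-nt 3′ UTR oligo pool for 1 h at 4 °C in 25 mM Tris-HCl, 150 mM KCl, 3 mM MgCl2, BSA and SUPERase IN. The RNA retained after washing was released with biotin, then reverse transcribed, amplified by PCR and sequenced.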

Binder | binding signal
B1 | 0.911 R (bound/input frequency ratio)
B2 | 0.0673 R (bound/input frequency ratio)
B3 | 2.09 R (bound/input frequency ratio)
B4 | 0.372 R (bound/input frequency ratio)
B5 | 0.542 R (bound/input frequency ratio)
B6 | 0.499 R (bound/input frequency ratio)
B7 | 0.625 R (bound/input frequency ratio)
B8 | 0.12 R (bound/input frequency ratio)
B9 | 10.1 R (bound/input frequency ratio)
